# Screens deposited in PubChem by National Center for Advancing Translational Sciences (NCATS).
# ATXN2 expr inh: Primary qHTS for Inhibitors of ATXN expression. HEK-293 ATXN2-luciferase reporter, luminescence, 24 h. actives 0.72% (n = 360,000). Potency, µM (doses to about 57 µM), without a hit: top-dose activity change, negative = inhibition, most hits filed as inhibitors; further: on the % scale 0 is the no-effect control and ±100 the full control effect; nearly all actives have a fitted effect of over 55% in size
#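 ATXN2-luciferase reporter cells (luciferase flanked by upstream and downstream ATXN2 gene portions) were treated 24 h at 37 °C with compounds at up to 57 uM. SteadyGlo luminescence gave expression; GF-AFC fluorescence gave viability.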
# TGFb inhibitor: qHTS for Inhibitors of TGF-b. HepG2 CAGA-GFP TGF-b/SMAD3 reporter, GFP fluorescence, 18 h; TGF-beta stimulated, 500 pg/mL final. actives 1.2% (n = 410,000). Potency, µM (doses to about 46.1 µM), without a hit: at the highest dose activity, negative = inhibition, most hits filed as inhibitors. AID 588855, 2011; further: on the % scale 0 is the no-effect control and ±100 the full control effect; nearly all actives have a fitted effect of over 65% in size
#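 TGF-beta reporter screen: HEPG2 CAGA-GFP, 1% FBS, 500 pg/mL TGF-beta final, 18 h; per-cell GFP summed per well; curves fitted and categorized by class.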
# HTT ATP protect: qHTS Multiplex Assay to Identify Dual Action Probes in a Cell Model of Huntington: Cytoprotection (ATP); PC12 HTT-Q103 induced, cytoprotection, ATP luminescence, 40 h; AID 1471, 2008; Potency, µM (series often up to 56.4 µM), for inactives: cytoprotection (ATP increase), usual class: activators; actives 0.14% (n = 230,000); further: % of control where 0% means no effect; nearly all actives have a fitted effect of over 45% in size
#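 ATP quantification (ATPlite) reports survival of PC12 cells in which tebufenozide, 100 nM final, switches on Htt exon 1 with 103 glutamines linked to GFP; compounds are titrated.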
# HepG2 tox: qHTS for Inhibitors of TGF-b: Cytotox Counterscreen; HepG2 CAGA-GFP viability, ATP luminescence, 18 h; Potency, µM (highest dose often 46.1 µM), for inactives: top-dose activity change, negative = cytotoxicity, actives largely listed as cytotoxic; actives 0.76% (n = 410,000)
#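 CellTiter-Glo luminescence gave cytotoxicity after 18 hours at 37 degrees C. The cells were HepG2 CAGA-GFP in 1% FBS DMEM, stimulated with 500 pg/mL TGF-beta after compound addition. %Activity was normalised to no-cell wells (complete cell-killing) and DMSO (no toxicity), and curves were fitted and classified.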
# HTT aggregate: qHTS Multiplex Assay to Identify Dual Action Probes in a Cell Model of Huntington: Aggregate Formation (GFP); PC12 HttQ103-GFP aggregates, Acumen cytometry, 40 h; Potency, µM (highest dose often 46.1 µM), for the others: at the top dose activity change, negative = inhibition, most hits filed as inhibitors; actives 1.1% (n = 220,000); AID 1688, 2009; further: on the % scale 0 is the no-effect control and ±100 the full control effect; nearly all actives have a fitted effect of over 60% in size
#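 PC12/HTTQ103-GFP, ecdysone-inducible; teb 100 nM; cpd qHTS titration; GFP aggregates read on laser cytometer, Ex 488/Em 500-530 nm.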
# S2 tox: Viability Counterscreen for Primary qHTS for Inhibitors of ATXN expression. actives 0.49% (n = 400,000). AID 651635, 2014. Potency, µM (doses to about 56.7 µM), most hits filed as cytotoxic. S2 cells (HEK-293 line with an ATXN2-luciferase reporter) viability, CellTiter-Fluor protease fluorescence, 24 h; further: nearly all actives have a fitted effect of over 40% in size
# * marks the source's active call; other numbers are inactive results; i = inactive; u = inconclusive; x = not tested or not shown; ! = a repeat was not active; [ ] = another dose, or the depositor's remark. Sampled rows, rich in hits. Any-hit rate of the full collection: about 2.8%. The call rests on the fitted dose curve; in most records, active means well fitted curve in the direction sought with a large enough effect; inconclusive means small, poorly fitted or top-dose-only effect, or another doubt; inactive means no such curve, though single readings can be large; an effect the other way counts as inactive or inconclusive. Potency means the concentration at half of the fitted maximal effect.
SMILES,ATXN2 expr inh,TGFb inhibitor,HTT ATP protect,HepG2 tox,HTT aggregate,S2 tox
Nc1[nH]c(=S)[nH]c(=O)c1N=O,x,5%,x,-26%,x,x
NC(=O)COC(=O)c1oc2ccccc2c1CSc1ccc(Cl)cc1,x,u,32%[10 µM],-39%,11µM*,i
Cc1cccc(C2=NN(c3ccccc3)[C@H](CO)[C@H]2c2ccc(Cl)cc2)c1,u,u,-156%,-110%,x,x
c1coc(CNc2nc(NCc3ccco3)c3ccccc3n2)c1,x,0.71µM*,x,-12%,x,x
Cc1cc(C)c(Cn2cnc(-c3ccc([N+](=O)[O-])cc3)c2)c(C)c1,-25%,u,-62%,-32%,-18%,i
COc1ccc2c(CNCCc3cccs3)c(C(=O)O)n(Cc3ccc(F)cc3Cl)c2c1,x,u,x,18µM*,x,x
CC1CCCC(C)N1CCCNC(=O)c1ccc2c(c1)NC(=O)c1ccccc1S2 (stereo unspecified),-13%,-12%,x,-20%,x,i
CCn1c2ccccc2c2cc(/C=N/NC(=O)c3ccc(O)cc3)ccc21,u,u,0%[10 µM],10%,-37%,i
COC(=O)C1=C(C)N(Cc2ccccc2)C(=NCCc2ccccn2)N[C@H]1c1cccc(C(F)(F)F)c1,35µM*,u,x,-83%,x,u
Cc1ncc2c(c1CNC(=O)c1cncs1)CCN(C(=O)c1ccc(C(C)(C)C)cc1)C2,x,x,x,x,x,i
COc1ccc(CNCCC(c2ccccc2)c2ccc3c(c2)OCO3)cc1 (stereo unspecified),25µM*!,22µM*,-119%,-98%,u,22µM*
N#Cc1nc(Cc2ccccc2)oc1NCc1ccccc1Cl,13%,21%,-3%,2%,8.9µM*,i
CC(=O)Nc1cccc(C(=O)/C=C/c2ccc(F)cc2)c1,u,u,-27%,13µM*,3%,u
COCc1ccc(CN2CCOc3ccc(C4=CCCCC4)cc3C2)o1,x,x,x,x,x,i
CC(=O)O[C@@H]1[C@H]([N+]2(C)CCCCC2)C[C@@H]2[C@@H]3CC[C@@H]4C[C@@H](OC(C)=O)[C@H]([N+]5(C)CCCCC5)C[C@@]4(C)[C@H]3CC[C@]21C,x,x,0%[1.9 µM],x,x,x
Cc1cc2c(cc1C1(c3ccc(C(=O)O)cn3)CC1)C(C)(C)CCC2(C)C,11%,x,x,x,x,x
COc1ccc(-c2nc(-c3ccccc3)oc2NC(C)C)cc1,x,x,-2%,x,x,x
COC(=O)C1=C[C@@H](C(=O)OC)C2C3=C(C(=O)[C@]2(CC(C)C)NC(=O)c2ccccc2)[C@H](C)n2c(=O)n(C)c(=O)n2[C@@H]3C1 (stereo partly specified),x,-6%,x,-3%,x,x
O=S(=O)(c1ccc(OC(F)(F)F)cc1)N1CCN(c2nc(-c3cccs3)nc3ccccc23)CC1,x,0%,x,-18%,x,x
CCCN(CCC)c1ccc(/C=C/c2sc3ccccc3[n+]2CCCCI)cc1,x,6.3µM*,x,14µM*,x,x
COc1cccc(-c2nc(CS(=O)CC(=O)N3CCN(c4cccc(C(F)(F)F)c4)CC3)c(C)o2)c1 (stereo unspecified),x,16µM*,x,-38%,x,x
O=C(Nc1ccccc1Cl)c1ccc([N+](=O)[O-])o1,-13%,u,x,-81%,x,i
COc1cc(Br)c(C[N+]2(CCOCCC3CCC4CC3C4(C)C)CCOCC2)cc1OC (stereo unspecified),x,x,x,x,x,i
COC(=O)c1cccc(NS(=O)(=O)c2cccs2)c1C,27%,-1%,-1%,23%,2%,i
COc1ccccc1CNS(=O)(=O)c1cc(C(=O)Nc2cccc(C(F)(F)F)c2)ccc1F,x,11µM*,x,-18%,x,x
SMILES,ATXN2 expr inh,TGFb inhibitor,HTT ATP protect,HepG2 tox,HTT aggregate,S2 tox
Cc1cccc2nc(-c3cccnc3)c(Nc3ccc(C(C)C)cc3)n12,16µM*,u,x,-33%,x,13µM*
NS(=O)(=O)c1ccc(N=Nc2ccc(O)c3ncccc23)cc1,x,8.9µM*,x,6.3µM*,x,10µM*
CCc1ccccc1NC(=O)c1noc(C(C)C)c1[N+](=O)[O-],1%,-16%,-19%,-17%,7.1µM*,u
C=CCNC(=O)/C(C#N)=C\c1cc(Cl)c(O)c(OCC)c1,0%,10%,-5%[10 µM],8%,-12%,i
COCCN1CCN(C(=O)c2cnn(-c3nccc(-c4cc5ccccc5o4)n3)c2C2CC2)CC1,x,x,x,x,x,i
Cn1c(SCC2CCCO2)nnc1C1CCN(Cc2ccc(-c3cccc(Cl)c3)o2)CC1 (stereo unspecified),x,x,x,x,x,i
COc1ccc2oc(=O)c(C(=O)Nc3cccc(C(=O)O)c3)cc2c1,0.89µM*,36%,x,-1%,x,i
O=C(Nc1cccc(-c2csc(Nc3cccc(C(F)(F)F)c3)n2)c1)c1ccccc1,u,u,12%[10 µM],-9%,-11%[9.22 µM],25µM*
O=C(CN1CCCN(S(=O)(=O)c2ccc(Br)cc2)CC1)Nc1cccc(C(F)(F)F)c1,u,7.9µM*,x,-50%,x,u
COc1ccc(CNCCC(c2ccc(OC(C)C)cc2)c2ccccc2OC)cc1 (stereo unspecified),25µM*,u,x,-79%,x,u
CCn1c(N)nc2c1c(=O)n(C)c(=O)n2C,-6%,3%,-6%,3%,-20%,i
COc1ccc(-c2nc3c4ccccc4ccn3c2CN2CCCCC2)cc1,-8%,-21%,-43%,-33%,-13%,u
CCCn1c2c(c(O)c(C(=O)Nc3ncccc3O)c1=O)CCCC2,-6%,u,-12%,-21%,13µM*,i
C#CCCOC(=O)N1C2=NC(C(=O)OC)=C(C(=O)OC)[C@@H]3N(CC#CC)c4ccccc4[C@]23C[C@H]1C(=O)OC,x,x,-7%[10 µM],x,x,x
Oc1ccc2ccccc2c1/C=N/Nc1nnc(-c2ncc[nH]2)c2ccccc12,u,u,-76%[10 µM],-24%,0.79µM*,i
CCc1ccc(-n2c(SCc3ccccc3F)nc3[nH]ncc3c2=O)cc1,u,u,x,-109%,x,20µM*
COc1cc(/C(C)=N\NC(N)=S)cc(OC)c1OC,-4%,-2%,x,-2%,u,i
